Screening data: PubChem BioAssay, several laboratories
Rows were chosen to be rich in hits. Some 32% of all compounds tested hit in one or more screens of this group.
PostGolgi yeast – growth inhibition of a yeast mutant, post-Golgi transport screen | 98,000 tested, 0.9% active | post-Golgi transport phenotypic cell assay | inhibition, % at 10 µM;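 also: yeast cells grown in 1536-well plates; yeast grown about 18 h at 30C before absorbance read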
CYP2C9 act – increases human cytochrome P450 2C9 activity | P11712 | recombinant CYP2C9, luciferin-H conversion, luminescence; active compounds read high; factor 1 = untreated enzyme, 0 = blocked | activation factor at 5 µM | 96,000 tested, 1.4% active | AID 1024;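 active = activation factor of 2 or more for CYP2C9 at a 5 µM dose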;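 also: 0 = sulfaphenazole-blocked wells and 1 = vehicle-only wells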
CYP2C19 act – activators of human cytochrome P450 2C19. activation factor at 5 µM. recombinant CYP2C19, luciferin-H EGE luminescence; active compounds read high; 0 = fully inhibited enzyme, 1 = untreated enzyme. 96,000 tested, under 10 active. AID 1025;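 active = activation factor of at least 2 at 5 µM in the primary screen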;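 also: 0 = wells with 2.5 mM tranylcypromine and 1 = vehicle-only wells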
Target sequence (P33261 whole entry, looked up): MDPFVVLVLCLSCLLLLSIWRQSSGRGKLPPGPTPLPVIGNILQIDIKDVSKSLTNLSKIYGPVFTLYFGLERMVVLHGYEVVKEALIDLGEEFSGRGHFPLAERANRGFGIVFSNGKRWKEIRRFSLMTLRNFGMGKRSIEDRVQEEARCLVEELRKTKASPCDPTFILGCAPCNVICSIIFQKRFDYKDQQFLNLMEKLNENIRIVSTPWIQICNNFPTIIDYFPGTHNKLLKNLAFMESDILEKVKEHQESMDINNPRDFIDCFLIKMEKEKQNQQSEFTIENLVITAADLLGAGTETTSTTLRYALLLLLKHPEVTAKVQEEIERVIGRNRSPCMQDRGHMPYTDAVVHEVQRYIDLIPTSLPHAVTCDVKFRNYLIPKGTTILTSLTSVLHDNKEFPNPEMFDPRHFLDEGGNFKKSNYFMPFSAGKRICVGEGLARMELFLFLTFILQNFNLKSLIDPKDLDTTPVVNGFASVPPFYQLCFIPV
PostGolgi ctrl – yeast control strain growth, post-Golgi counter-screen; inhibition, % at 10 µM; efflux-deficient yeast background strain, growth absorbance A615, 16 h; 98,000 tested, 5% active
CYP2C19 inhib – human CYP2C19 inhibition; P33261; CYP2C19 Supersomes, luciferin-H EGE luminescence, 30 min; inhibition, % at 5 µM; 96,000 tested, 21% active; AID 778;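 active = CYP2C19 inhibition above a set limit at 5 µM in the primary screen, cut at about 50% in these data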;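 also: plate controls were negative control wells for no effect and 2.5 mM tranylcypromine positive control for full effect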
CYP2C9 inh – blocks human cytochrome P450 2C9; inhibition, % at 5 µM; 96,000 tested, 20% active; P11712; CYP2C9 Supersomes, luciferin-H conversion, luminescence;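 active = blocking of liver enzyme CYP2C9 beyond about 50% at 5 µM, limit read from the data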
Numbers without * were called inactive; . = no result shown. Rule as the data show it, unless noted: active = inhibition above about 30%; inactive = the rest.

SMILES	PostGolgi yeast	CYP2C9 act	CYP2C19 act	PostGolgi ctrl	CYP2C19 inhib	CYP2C9 inh
Cc1cccnc1Nc1nc(-c2ccc(O)cc2)cs1	1.0	0.4	0.1	24.4	88.1*	63.1*
CCN(CC)S(=O)(=O)c1cccc(C(=O)N2CCCCC2)c1	15.2	1.1	1	5.1	-1.2	-14.1
CCOC(=O)N1CCN(C(=O)CN(C2CCCCC2)S(=O)(=O)c2c(C)cc(C)cc2C)CC1	-3.4	0.4	0.7	21.6	29.4	62.9*
COc1ccc(Cl)cc1N(CC(=O)Nc1ccc2c(c1)OCCO2)S(C)(=O)=O	-3.2	0.3	0.2	5.7	76.2*	69.0*
Cc1cc(Nc2ccccc2)nc(N2CCOCC2)n1	4.9	0.9	1.2	5.3	-22.6	6.7
CCC(c1nnnn1CS(=O)(=O)c1ccc(C)cc1)N1CCN(c2nc3ccccc3s2)CC1 (centres undefined)	8.7	0.5	0.9	21.5	13.0	48.0
CCOc1ccc(S(=O)(=O)N2CCN(C)CC2)c(C)c1C	10.4	1.3	0.7	-2.4	28.1	-27.9
CCC(=O)c1cc(F)c(N2CCN(S(=O)(=O)c3ccc(C)cc3)CC2)cc1C	27.9	0.4	0.6	35.0*	42.6	59.2*
CCOc1ccc(OCc2ccc(C(=O)N3CCCC3)o2)cc1	-22.1	0.4	0.6	28.6	39.4	57.2*
Cc1ccc(C(=O)CSC2=C(C#N)C(c3ccco3)C3=C(CC(C)(C)CC3=O)N2)cc1 (centres undefined)	-2.7	0.1	0.1	14.4	88.4*	87.7*
CSc1nc2ccccc2n1Cc1cccc(F)c1	-2.0	0.7	0.6	16.2	39.6	27.7
CSc1ccccc1NC(=O)Cn1c(-c2cscn2)nc2ccccc21	-1.5	0.2	0	0.3	98.5*	78.5*
COc1ccccc1-c1cc(C(=O)N2CCN(c3ccccc3OC)CC2)no1	3.9	2.7*	0.5	37.6*	54.5*	-172.5
O=C(NC(NC(=S)Nc1ccccc1C(=O)O)C(Cl)(Cl)Cl)c1cccc([N+](=O)[O-])c1 (centres undefined)	4.2	0.3	1	2.5	-4.6	70.6*
O=C1N=C(N2CCN(c3cccc4ccccc34)CC2)S/C1=C/c1cccs1	-5.0	1.1	0.5	37.1*	54.2*	-5.9
Cc1cc2nnc(SCC(=O)NCc3cccs3)n2c2ccccc12	-2.8	3.2*	0.5	3.0	49.3	-220.9
Cc1ccc(CNC(=O)c2sccc2-n2cccc2)cc1	15.6	0.9	0.6	30.5*	43.0	10.1
CC(NS(=O)(=O)c1ccc(OCC(=O)N2CCOCC2)c(Cl)c1)c1ccccc1 (centres undefined)	3.2	0.4	0.5	6.2	48.8	63.7*
COC(=O)C1CN(S(=O)(=O)c2ccc(C)cc2)CCN1S(=O)(=O)c1ccc(C)cc1 (centres undefined)	-1.6	1.1	0.9	7.3	8.9	-12.8
CCOC(=O)c1[nH]c2ccccc2c1NC(=O)c1ccc2c(c1)OCO2	6.0	0.8	1	7.7	-3.9	20.0
CN1CCN(C(=O)c2ccc(COc3ccc(C(C)(C)C)cc3)o2)CC1	6.0	1	0.8	21.4	19.0	1.7
Cc1cc(C)nc(-n2nc(C)c3c(C)c(C)c(C)nc32)n1	-2.1	1	1.1	3.4	-5.3	-0.4
CCCCCn1c(CN2CCN(C)CC2)nc2c1c(=O)n(C)c(=O)n2C	-0.9	1.1	1.2	-0.5	-17.0	-13.6
O=S(=O)(c1ccc2ccccc2c1)N(CC(O)CN1CCOCC1)c1ccccc1 (centres undefined)	4.7	0.8	0.9	17.3	11.3	20.2
c1coc(CNc2ncnc3c2oc2ccccc23)c1	4.9	0.7	0.6	-4.1	35.8	26.5
SMILES	PostGolgi yeast	CYP2C9 act	CYP2C19 act	PostGolgi ctrl	CYP2C19 inhib	CYP2C9 inh
Cc1ccc(N2CCN(S(=O)(=O)c3ccc(F)c(C)c3)CC2)c(C)c1	-2.4	0.1	0.2	28.2	84.0*	90.7*
COc1cccc(-c2[nH]nc3c2C(c2ccoc2)C(C#N)=C(N)O3)c1 (centres undefined)	4.0	0.5	0.1	9.0	86.9*	49.8
Cc1cccc(N(CC(=O)NCc2ccccc2)C(=O)Cn2nnc(-c3ccc(C)o3)n2)c1	1.0	0.6	0.7	-0.5	28.3	40.2
Brc1cccc(OCCOCCn2ccnc2)c1	21.9	0	0	-4.5	99.9*	98.7*
COc1ccc(C)cc1S(=O)(=O)N(CC(=O)Nc1cccc([N+](=O)[O-])c1)c1cc(C)cc(C)c1	-2.1	0.1	1	4.0	-1.7	92.8*
Clc1cccc(CSc2nc3ccncc3[nH]2)c1	-9.0	0.2	0	12.7	100.1*	76.4*
CC(=O)Nc1ccccc1-c1nc2ccccc2nc1OCC(=O)c1ccc(Br)cc1	0.0	0.4	0.9	1.7	10.4	58.2*
COCCCn1c(C2CCCCC2)nc2oc3cc(OC)ccc3c(=O)c2c1=O	-2.3	0.3	0.5	7.3	51.9*	70.1*
Cn1ncc(N=Cc2ccccc2)c1C(N)=O	-10.0	0.7	1	5.3	-0.6	27.7
CCOc1ccc2cc(S(=O)(=O)N3CCN(C)CC3)ccc2c1	7.4	.	.	2.4	.	.
CCOc1ccc(-c2nc(-c3ccncc3)no2)cc1OCC	3.1	0.4	0.5	5.7	45.1	63.2*
CCOC(=O)c1c(NC(=O)CCN2CCOCC2)sc2c1CC(C)(C)OC2	-27.2	0.6	0.7	1.4	26.5	43.8
COC(=O)CSc1nc2c(c(=O)[nH]c(=O)n2C)n1CCC(C)C	-3.6	.	.	1.2	.	.
Cc1nnc(SC(C)C(=O)N2CCc3ccccc32)s1 (centres undefined)	0.0	0.7	0.2	3.2	77.7*	33.8
O=C(CCS(=O)(=O)c1cccc2nsnc12)NCc1ccccc1Cl	2.1	1	0.7	10.1	34.6	-4.5
CCOC(=O)c1[nH]c2ccc(OC)cc2c1NC(=O)CN1CCN(c2ccccn2)CC1	-1.5	.	.	4.3	.	.
COc1ccc(C(=O)NCC2OCCc3ccccc32)c(O)c1 (centres undefined)	0.5	0.5	0.1	5.5	90.3*	50.7*
COc1ccc(OC)c(S(=O)(=O)Nc2ccc(C(C)=O)cc2)c1	-0.2	0.6	0.5	1.7	47.1	43.8
Cc1ccc(C(=O)Nc2ccon2)cc1S(=O)(=O)N1CCCCCC1	1.6	0.8	0.1	-3.3	87.5*	19.7
Brc1cccc(-c2nnc3sc(CNC4CCCC4)cn23)c1	2.9	0.9	0.8	-5.6	17.7	12.5
CSc1nnc(-c2sc3cc(C(F)(F)F)cnc3c2-c2ccccc2)n1C	-4.9	0.3	0.7	5.9	25.3	71.2*
CC(=O)OCCCN1C(=O)c2ccc(Br)cc2C1=O	5.3	1	0.4	2.7	56.7*	-2.4
Cc1ccc2[nH]c(C(=O)O)c(NC(=O)CN3CCN(c4cccc(C)c4C)CC3)c2c1	0.5	0.2	0.7	2.1	33.9	82.7*
COc1ccc(C2C(C(N)=O)=C(C)Nc3nc(-c4cccc(Cl)c4)nn32)cc1OC (centres undefined)	1.3	0.6	0.4	-0.6	56.0*	40.6
FC(F)(F)c1cccc(-c2nnc(-c3ccccc3)c(N3CCOCC3)n2)c1	15.9	0.9	0.7	35.0*	25.1	12.8
